Only some compounds are listed: those with a hit (about 10% of all), similar ones and a draw of the others.
RORg inh = qHTS for inhibitors of ROR gamma transcriptional activity | Nuclear receptor ROR-gamma (Mus musculus), P51450 | Drosophila S2 Gal4-RORgamma UAS-luciferase reporter, 20 h | Potency, µM (series often up to 53.6 µM), hits mostly inhibitors | 310,000 tested, 5.4% active; also: nearly all actives have a fitted effect of over 60% in size
Target sequence (P51450 whole entry, looked up, the tested form may be a part): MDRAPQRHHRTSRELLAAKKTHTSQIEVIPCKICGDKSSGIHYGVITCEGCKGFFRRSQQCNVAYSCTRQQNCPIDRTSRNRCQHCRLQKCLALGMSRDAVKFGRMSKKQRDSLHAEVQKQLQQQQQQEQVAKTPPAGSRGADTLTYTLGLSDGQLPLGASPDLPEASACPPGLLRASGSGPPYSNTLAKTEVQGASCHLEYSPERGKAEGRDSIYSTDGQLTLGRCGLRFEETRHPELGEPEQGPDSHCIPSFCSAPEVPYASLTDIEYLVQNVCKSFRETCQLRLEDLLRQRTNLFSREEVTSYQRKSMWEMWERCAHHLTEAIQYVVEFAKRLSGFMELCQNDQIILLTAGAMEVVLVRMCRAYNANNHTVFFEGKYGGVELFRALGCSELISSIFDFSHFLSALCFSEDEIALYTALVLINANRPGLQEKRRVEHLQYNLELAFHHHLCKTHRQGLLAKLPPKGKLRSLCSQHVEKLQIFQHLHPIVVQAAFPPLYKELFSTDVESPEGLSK
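Read-out: Photinus luciferase luminescence; inhibitors lower reporter signal. Insect Schneider cells with Gal4-ROR gamma fusion under metallothionein promoter, UAS reporter; 700 uM final copper sulfate induction, 20 hr, ambient temperature.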
SW480 rereplic = A quantitative high throughput screen for small molecules that induce DNA re-replication in SW480 colon adenocarcinoma cells; SW480 DNA re-replication, Hoechst DNA content imaging, 48 h; Potency, µM (highest dose often 46.1 µM), usual class: activators; 340,000 tested, 1.8% active; AID 624297, 2012; also: nearly all actives have a fitted effect of over 55% in size
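Image-based DNA-content assay: after two days of treatment, nuclei were labelled with the DNA dye Hoechst and imaged, and hits were compounds raising the count of nuclei showing high fluorescence intensity.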
Gal4-VP16 FLuc = VP16 counterscreen qHTS for inhibitors of ROR gamma transcriptional activity. Drosophila S2 Gal4-VP16 UAS-luciferase, luminescence, 20 h. Potency, µM (top dose mostly 53.6 µM), actives largely listed as inhibitors. 310,000 tested, 3.5% active. AID 2546, 2010;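 also: Gal4-VP16 expression switched on by copper sulfate through the metallothionein promoter; nearly all actives have a fitted effect of over 50% in size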
MCF10A rereplic = A quantitative high throughput screen for small molecules that induce DNA re-replication in MCF 10a normal breast cells | MCF 10A DNA re-replication, Hoechst nuclear intensity, 48 h | Potency, µM (highest dose often 46.1 µM), most hits filed as activators | 350,000 tested, 2.9% active | AID 624296, 2012; also: nearly all actives have a fitted effect of over 50% in size
ELG1 repair inh = qHTS screen for small molecules that inhibit ELG1-dependent DNA repair in human embryonic kidney (HEK293T) cells expressing luciferase-tagged ELG1; 330,000 tested, 2.3% active; HEK293T ELG1-luciferase reporter, luminescence, 16 h; DNA damage induced by 5-fluorouridine; Potency, µM (highest dose often 46.1 µM), usual class: inhibitors; AID 504467, 2011; also: nearly all actives have a fitted effect of over 55% in size
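In this reporter screen, reduction of luminescence relative to DMSO vehicle indicated activity. Compounds and 5-fluorouridine were added together to 2,000 cells per well, incubated for 16 hr at 37 °C, then developed with ONE-Glo.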
Hits are given with their value; - = inactive; ? = inconclusive; . = no result given; [ ] = another dose, or the depositor's remark. Calls follow the shape of the dose curve; as a rule, active = well fitted curve in the direction sought with a large enough effect; inconclusive = small, poorly fitted or top-dose-only effect, or another doubt; inactive = no such curve, though single readings can be large; an effect the other way counts as inactive or inconclusive.

SMILES	RORg inh	SW480 rereplic	Gal4-VP16 FLuc	MCF10A rereplic	ELG1 repair inh
CN(C)S(=O)(=O)c1cccc(NC(=S)NN=C(Cc2ccccc2)Cc2ccccc2)c1	13µM	-	?	-	-
CCCCc1ccc(/C=C2\C(=O)c3ccccc3C(O)=C2C(=O)OCC)cc1	10µM	.	-[0.365 µM]	.	-
O=C(N/N=C/c1ccncc1)c1cc2ccccc2cc1O	?	-	-	-	-
NC(=O)c1ccc(NC(=O)COC(=O)C2CCN(S(=O)(=O)c3cccs3)CC2)cc1	.	-	.	-	-
CN(C(=O)c1cc(-n2cnnc2)ccc1Cl)c1ccccc1	-	-	-	-	?
Cc1cc(C)nc(Nc2n[nH]c(-c3ccccc3Br)n2)n1	14µM	-	?	-	?
COCCn1c(SCC(=O)Nc2cc(C)on2)nnc1C(C)C	-	-	-	-	-
COC(=O)c1ccc(N/C=C\C(=O)c2ccc3c(c2)OCO3)cc1	-	-	-	-	?
c1cnc(-c2nnc3n2CCCCC3)cn1	-	?	-	1.46µM	-
COc1ccc(-n2nc(C(=O)NCC(=O)NCc3ccc(F)cc3)c3ccccc3c2=O)cc1	-	-	-	-	16.4µM
CCc1ccc2c(c1)C(O)(CC(=O)c1cccs1)C(=O)N2 (stereo unspecified)	-	-	-	-	-
O=C(N/N=C/c1ccncc1)c1cccc(NC(=O)c2ccc(Cl)cc2)c1	-	-	-	-	-
CCOC(=O)N1CCC(NS(=O)(=O)c2ccc(NC(C)=O)c(Cl)c2)CC1	?	?	?	?	7.3µM
CCOC(=O)CN(C)C(=O)C1CC(CO[Si](C)(C)C(C)(C)C)=CN1C(=O)OC(C)(C)C (stereo unspecified)	-	.	-	.	.
COc1ccc(-n2nc(C(=O)NCC(=O)NCCC3=CCCCC3)c3ccccc3c2=O)cc1	?	-	-	-	16.4µM
COc1ccc(CNC(=O)COC(=O)c2cc3ccccc3o2)cc1	.	-	.	-	-
Cc1cc(/C=N/NC(N)=S)c(C)n1-c1ccc(Cl)c(Cl)c1	1.4µM	18µM	3.2µM	26µM	?
COc1cc(C(=O)Cc2nc3ccccc3n2C)cc(OC)c1OC	6.3µM	-	13µM	-	-
CC1CC(C)CN(C(=O)COC(=O)c2ccc3c(c2)OCCO3)C1 (stereo unspecified)	.	-	.	-	-
CCN(CC)C(=S)S	?	?	3.5µM	-	.
O=C(NNc1ncnc2ccccc12)c1cccc(Cl)c1	7.1µM	-	-	-	?
CSc1ccc(/C=c2\s/c(=C\C(=O)C(C)(C)C)n(CC(=O)NCCC3=CCCCC3)c2=O)cc1	-	-	-	?	-
CNC(=O)C1CCN(S(=O)(=O)c2c(C)noc2/C=C/c2ccc(C)cc2)CC1	-	-	-	-	-
O=C(O)c1cccc(-c2ccc(/C=N/NC(=O)c3cccnc3)o2)c1	-	-	-	-	-
N#Cc1c(-c2ccccc2)cc(-c2ccc3c(c2)OCO3)[nH]c1=O	.	18µM	.	?	-
SMILES	RORg inh	SW480 rereplic	Gal4-VP16 FLuc	MCF10A rereplic	ELG1 repair inh
CCc1c(C)c2cc(Cl)c(O)c(CN3CCCC3)c2oc1=O	-	21µM	-	?	-
CN(CC(=O)Nc1c(Cl)cccc1Cl)C(=O)C1CCN(C(=O)Nc2ccccc2)CC1	.	-	.	-	-
COc1cc(C(=O)Nc2ccncc2)cc(OC)c1OC	-	-	-	-	?
O=C(N/N=C/c1c(O)ccc2ccccc12)c1ccc(CO)nc1	4µM	?	6.3µM	?	?
S=c1[nH]nc(-c2cccs2)n1/N=C/c1c(Cl)cccc1Cl	11.2µM	-	-	-	-
Cc1cc(NS(=O)(=O)c2ccc(NC(=O)COc3ccc(Br)cc3)cc2)nc(C)n1	-	?	-	18µM	-
Cc1ccc(S(=O)(=O)SC/C=C/CSS(=O)(=O)c2ccc(C)cc2)cc1	.	?	.	-	.
COCCn1c(N)c(C#N)c2nc3ccccc3nc21	-	?	-	?	-
O=C(CCc1nc2ccccc2[nH]c1=O)N/N=C/c1ccccc1	-	-	-	-	-
O=[N+]([O-])c1cnc(Sc2ccncn2)s1	3.2µM	?	3.2µM	-	?
CCCCSc1nnc(CCNC(=O)OC(C)(C)C)o1	-	?	-	?	-
Cc1ccn(S(=O)(=O)c2ccc3oc(=O)ccc3c2)n1	-	-	-	-	-
CC(C)c1ccc(S(=O)(=O)N2CCN(C(=O)CCNS(=O)(=O)c3ccccc3F)CC2)cc1	.	-	.	-	-
Cc1cc(S(=O)(=O)ON2C(=O)c3ccccc3C2=O)ccc1F	?	-	13µM	?	-
CC(=O)c1sc(NC(=O)C2COc3ccccc3O2)nc1C (stereo unspecified)	7.1µM	-	10µM	-	?
COc1ccc(CN(C)C(=O)c2ccccc2OCc2c(C)noc2C)cc1OC	.	-	.	-	-
COc1ccc(-c2noc(-c3ccccc3C(=O)NCc3ccco3)n2)cc1	-	-	-	-	?
CC1CCCCN1S(=O)(=O)Cc1ccccc1Cl (stereo unspecified)	?	-	-	-	-
Cc1ccc(S(=O)(=O)N(C)C)cc1NC(=S)NC12CC3CC(CC(C3)C1)C2	5µM	-	5.6µM	?	?
COc1ccc(C2=CC(=O)C[C@H](COCc3ccccc3)N(C(=O)OC(C)(C)C)O2)cc1	.	-	.	23.1µM	.
CC(C)(C)c1ccc(S(=O)(=O)N2CCN(CCC#N)CC2)cc1	?	-	-	-	-
S=C(Nc1ccccc1)Nc1nc2ccccc2n1CCOc1ccc(Br)cc1	1.78µM	-	2.24µM	?	?
COc1ccc(NC(=O)c2cc3ccccc3o2)cc1S(=O)(=O)N1CCCCC1	.	?	.	?	21µM
CC(=O)Nc1ccccc1N(CC(O)Cn1c2ccccc2c2ccccc21)S(=O)(=O)c1ccc(C)cc1 (stereo unspecified)	?	23µM	-	?	?
Clc1ccc(-c2ccn[nH]2)cc1	-	-	-	-	?
COCCCNC(=S)N(Cc1ccccc1)Cc1nc2ccccc2c(=O)[nH]1	16µM	-	?	-	-
Cc1ccccc1C(=O)Nc1ccc(C(=O)N/N=C/c2ccncc2)cc1	-	-	-	-	?
Cc1ccc2nc(NC(=O)c3cc(-c4ccco4)nc4ccccc34)sc2c1	18µM	-	?	16µM	-
